Source: PubChem BioAssay (National Center for Advancing Translational Sciences (NCATS))
The list is not random: actives were taken first. Their share in the collection is about 2.8%.
SNCA expr inh: Primary qHTS assay for inhibitors of alpha-synuclein gene (SNCA) expression | 0.17% of 140,000 active | Potency, µM (highest dose often 57.2 µM), without a hit: top-dose activity change, negative = inhibition, hits mostly inhibitors | HEK-293 SNCA-luciferase knock-in, luminescence, 24 h;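 further: potency means the concentration at half of the fitted maximal effect; plate controls were DMSO cells for no effect and cell-free wells for full effect; nearly all actives have a fitted effect of over 45% in size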
HEK293 viab: GF-AFC viability counterscreen for inhibitors of alpha-synuclein gene (SNCA) expression; HEK-293-SNCA-luc viability, GF-AFC fluorescence, 24 h; Potency, µM (highest dose often 57.1 µM), without a hit: at the top dose activity change, negative = cytotoxicity, hits mostly cytotoxic; 0.12% of 150,000 active;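 further: potency means the concentration at half of the fitted maximal effect; 0% = DMSO-treated cells and -100% = medium-only wells without cells; nearly all actives have a fitted effect of over 30% in size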
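HEK-293-SNCA-luc cells (1500/well) plated 24 h, then exposed 24 h to a dilution series; GF-AFC added 30 min at 37C, fluorescence 405/540 nm; normalised to medium-only and DMSO wells, Hill fit.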
IP6K1 inhibitor: Primary qHTS assay for small molecule inhibitors of Inositol hexaphosphate kinase 1 (IP6K1). IP6K1 kinase, ADP-Glo luminescence, 2 h; hits give low values. activity change, % (series mostly up to about 58 µM). 0.81% of 140,000 active. AID 1645851, 2021; in the data active means activity change below about -25%; further: on the % scale 0 is the no-effect control and ±100 the full control effect
Target sequence (Q92551 whole entry, looked up): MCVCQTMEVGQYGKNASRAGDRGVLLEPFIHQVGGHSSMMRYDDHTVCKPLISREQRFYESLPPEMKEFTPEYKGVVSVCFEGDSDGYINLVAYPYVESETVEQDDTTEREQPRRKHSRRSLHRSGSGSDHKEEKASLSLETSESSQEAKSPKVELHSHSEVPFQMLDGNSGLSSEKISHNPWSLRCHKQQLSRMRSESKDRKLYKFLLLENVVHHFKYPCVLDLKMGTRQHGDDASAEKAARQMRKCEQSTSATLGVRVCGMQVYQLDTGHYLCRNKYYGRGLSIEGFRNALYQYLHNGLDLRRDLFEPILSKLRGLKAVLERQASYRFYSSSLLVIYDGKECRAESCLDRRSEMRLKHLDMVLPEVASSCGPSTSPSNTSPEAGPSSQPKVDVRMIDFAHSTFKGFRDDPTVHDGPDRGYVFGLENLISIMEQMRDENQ
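ADP-Glo luminescence measures ADP made by human IP6K1 during a 2 h RT reaction with ATP/IP6 (mix at 1.3 mM/130 uM); top library doses 57.5 and 19.1 uM final.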
KDM5B inh: Primary screen for KDM5B Histone Demethylases FDH-coupled qHTS. Lysine-specific demethylase 5B (Homo sapiens), Q9UGL1. KDM5B demethylase, FDH-coupled NADH fluorescence (FDH is formaldehyde dehydrogenase). Potency, µM (series often up to 57.7 µM), most hits filed as inhibitors. 2.6% of 220,000 active; further: potency means the concentration at half of the fitted maximal effect; 0% is about no effect; nearly all actives have a fitted effect of over 70% in size
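Compound dilutions met 200 nM (final) KDM5BΔAP for 10 min at room temperature before substrate addition. The substrate mix held 12.5 µM H3K4me3 with cofactors 25 µM α-ketoglutarate and 50 µM Fe²⁺. NADH signal gain over 30 min defined activity.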
IP6K1 conf: Confirmatory qHTS assay for small molecule inhibitors of Inositol hexaphosphate kinase 1 (IP6K1). shares compounds with IP6K1 inhibitor. recombinant IP6K1 kinase, ADP-Glo luminescence, 2 h. Potency, µM (doses to about 49 µM), for the others: top-dose activity change, negative = inhibition, usual class: inhibitors. 13% of 1,200 active; further: potency means the concentration at half of the fitted maximal effect; on the % scale 0 is the no-effect control and ±100 the full control effect; nearly all actives have a fitted effect of over 65% in size
An asterisk follows results filed as active; i = inactive; u = inconclusive; x = not tested or not shown; [ ] = remark or other dose. Unless noted, the call rests on the fitted dose curve; in most records, active means well fitted curve in the direction sought with a large enough effect; inconclusive means small, poorly fitted or top-dose-only effect, or another doubt; inactive means no such curve, though single readings can be large; an effect the other way counts as inactive or inconclusive.

SMILES	SNCA expr inh	HEK293 viab	IP6K1 inhibitor	KDM5B inh	IP6K1 conf
O=C(NCCc1ccc(Cl)cc1)C1CCCCN1Cc1ccc(-c2ccsc2)cc1 (stereo not drawn)	-1%	-3%	-3	x	x
Cc1cccc2c1NC(=O)C2(c1ccc(O)cc1)c1ccc(O)cc1	x	-7%	-26*	x	1%
O=C(c1ccccc1F)N1C[C@@H](CO)[C@H](c2nc(C3CC3)no2)C1	-13%	-12%	-9	i	x
COc1cccc(NC(=O)C2CCN(S(=O)(=O)c3cc(-c4noc(C)n4)ccc3C)CC2)c1	-13%	-12%	-36*	i	-7%
CN(C)c1ccc(-c2cc(-c3ccc(=O)[nH]c3)c3cncn3c2)cc1	26%[87.6 µM]	-19%[87.6 µM]	0	u	-14%
O=C(Cc1c[nH]c2ncc(-c3ccc(F)c(Cl)c3)cc12)NCc1cccnc1	-19%[87.6 µM]	-18%[87.6 µM]	-26*	32µM*	u
Cc1ccc(C(=O)N2CCC3(CC2)CC(N(Cc2ccc(F)cc2)C2CC2)CCO3)cn1 (stereo not drawn)	2%	-3%	-26*	i	4%
Cc1c(NC(=O)c2sc3c([N+](=O)[O-])cccc3c2Cl)cccc1-c1nc2ccccc2o1	9%	12%	-28*	i	7%
Cc1ccc2c(Cn3cc(S(=O)(=O)N4CCCC4)ccc3=O)cc(=O)oc2c1	x	x	x	i	x
O=C(Nc1ccccc1)N[C@H]1C[C@H]2C(=O)NC[C@@H](CCC(=O)N3CCN(c4ccccc4)CC3)N2C1	14%	3%	17	i	x
Cc1ccc(OCc2ccc(-c3nc(C#N)c(N4CCN(c5cccc(Cl)c5)CC4)o3)o2)cc1	-17%	14%	-34*	i	-3%
Cc1cn(C)c(CC(=O)N2CCN(c3cccc(Cl)c3)CC2)c1C(=O)O	6%	1%	-26*	i	-25%
N#C/C(=C\c1ccccc1OCc1ccc2ccccc2c1)c1nc2ccccc2[nH]1	x	x	x	i	x
CC(C)CCN(Cc1ccco1)C(=O)Cn1ncc2c([nH]c3ccccc32)c1=O	u	0%	-29*	u	-9%
O=C(c1cnccn1)N(Cc1ccccc1)c1ccccc1	x	x	x	i	x
CCOC(=O)c1cc2c(=O)n3ccccc3nc2n(Cc2ccco2)c1=NC(=O)c1cccc(Br)c1	2%	6%	-4	u	x
S=C(NCCSc1ccc(Cl)cc1)NC1CCCC1	x	x	x	i	x
Cc1ccc2nc(C(C)NC(=O)c3cnc(-c4ccccn4)[nH]c3=O)[nH]c2c1 (stereo not drawn)	-16%	-12%	-36*	u	u
O=C(CCc1ncc(-c2ccccc2)o1)Nc1ccccc1Cl	x	x	x	i	x
O=C(O)c1cccc(NC(=O)c2cccc(S(=O)(=O)Nc3cccc(C(=O)O)c3)c2)c1	23%	3%	-28*	u	u
CCCCn1c(=O)c(C(=O)NCCc2ccc(F)cc2)nc2cccnc21	-30%	1%	-27*	x	-10%
CCOC(C)C(=O)NCCSCc1cccs1 (stereo not drawn)	x	x	x	i	x
COc1cc2c(cc1OC)C(C[C@H]1CN(C(=O)C(C)(C)C)CC[C@H]1CC(=O)O)=NCC2	-2%[87.6 µM]	2%[87.6 µM]	5	i	x
CNC(=O)c1cc(-c2ccc(C)cc2)cc2c1OCCN2Cc1cccnc1	-14%[87.6 µM]	-5%[87.6 µM]	-29*	u	u
Cc1sc(NC(=O)C2CCC2)c(C#N)c1C	x	x	x	i	x
SMILES	SNCA expr inh	HEK293 viab	IP6K1 inhibitor	KDM5B inh	IP6K1 conf
COc1ccc(-n2c(SCC(=O)Nc3cc(Cl)ccc3OC)nc3c(c2=O)SCC3)cc1	x	x	x	i	x
Cc1c(-c2ccccc2)[nH]c2c(CNC(=O)CN3C(=O)CNC3=O)cc(Cl)cc12	74%	-10%	-8	u	x
CC(C)NC(=O)[C@@H]1C[C@@H](NC(=O)c2ccon2)CN1Cc1cccnc1N	-3%	-17%	9	i	x
CN(Cc1ccccc1)C(=O)c1cc(-c2cccnc2)nc2ccccc12	x	x	x	i	x
C[C@]12CC[C@H](O)CC1=CCC1C2CC[C@]2(C)C(n3cnc4ccccc43)=CCC12 (stereo partly drawn)	-1%	-1%	-26*	x	u
C[C@@H](NC(=O)/C(C#N)=C/c1ccc(O)c(O)c1)c1ccccc1	9%	-8%	x	x	x
